Data from PubChem BioAssay.
The source made the active and inactive calls.

What was measured:
[1] = tested on: PRMT1 (protein arginine N-methyltransferase 1); assay: PRMT1 binders on small-molecule microarrays, primary screen, biochemical, small-molecule microarray, 635 nm fluorescence (AID 1088); settings: small-molecule microarray binding, higher = more signal;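 note: binding of Prmt1 protein to compounds spotted on small-molecule microarray slides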
[2] = yeast growth modulation, basal conditions, primary screen, YJM789 clinical isolate, OD600, 24 h (AID 1089);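 note: growth of clinical yeast isolate S. cerevisiae YJM 789 seeded 1000 cells per well; test concentration not given here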; settings: S. cerevisiae YJM789 growth, higher = more signal, called active from +8 up or from −8 down
[3] = fission yeast growth modulation, primary screen, strain 972, OD600, 24 h, no modulator (AID 1090);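 note: basal condition with compound alone and no growth modifier present; test concentration not given here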; settings: S. pombe 972 growth, higher = more signal, called active from +8 up or from −8 down
[4] = S. cerevisiae growth modulation with rapamycin, primary screen, strain BY4716, OD600, 96 h (AID 1091); settings: higher = more signal, called active from +8 up or from −8 down; note: test concentration not given here
[5] = target: Torsin-1A-interacting protein 2 (Homo sapiens) (UniProt Q8NFQ8); assay: LULL1 binders on small-molecule microarray, primary screen, cell lysate, human LULL1 lysate, 635/667 nm fluorescence (AID 1092); settings: hLULL1 lysate binding, 635 nm fluorescence, higher = more signal;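 note: probe is lysate of COS7 cells overexpressing human LULL1; score merges per-feature 667 nm fluorescence with signal-to-noise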
[6] = E. coli growth modulation, two-sided OD650, primary screen, E. coli filamentation project, strain DRC41, 24 h (AID 1093); settings: OD650, 24 h, higher = more signal, called active from +8 up or from −8 down;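 note: MC1000 strain lacking acrAB efflux and sulA so SOS filamentation is blocked; test concentration not given here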
[7] = small-molecule microarray binders of probe aLefty2, primary screen, biochemical, biotinylated probe, 635/667 nm fluorescence (AID 1094); settings: higher = more signal;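 note: score merges spot fluorescence near 667 nm with spot signal-to-noise ratio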
[8] = tested on: Noggin (protein binding on small-molecule microarray); assay: Noggin binders on small-molecule microarray, primary screen, biochemical, 635/667 nm fluorescence (AID 1095); settings: 635 nm fluorescence, higher = more signal;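 note: score merges 667 nm feature fluorescence with signal to noise over triplicate slides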
[9] = target: Neurogenic locus notch homolog protein 3 (Homo sapiens) (UniProt Q9UM47); assay: NOTCH3 binders on small-molecule microarray, primary screen, biochemical, 635/667 nm fluorescence (AID 1096); settings: NOTCH3 binding, 635 nm fluorescence, higher = more signal
[10] = small-molecule microarray binders of probe aEGFR, primary screen, biochemical, biotinylated probe, 635/667 nm fluorescence (AID 1097); settings: higher = more signal;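 note: probe is a biotinylated anti-EGFR antibody binding compounds printed on slides; score combines fluorescence near 667 nm and signal to noise of each spot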
[11] = tested on: Plasmodium falciparum Sir2 (PF13_0152, Sir2A); assay: pfSir2 binders on small-molecule microarrays, primary screen, biochemical, small-molecule microarray, 635 nm fluorescence (AID 1098); settings: small-molecule microarray binding, fluorescence 635 nm; higher = more signal;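 note: score merges spot fluorescence intensity with its signal-to-noise ratio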
[12] = small-molecule microarray binders of probe aDKK1, primary screen, biochemical, biotinylated probe, 635/667 nm fluorescence (AID 1099); settings: higher = more signal;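 note: score merges 667nm spot fluorescence with signal to noise across triplicate slides; reference of the scale not given here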
[13] = small-molecule microarray binders of probe aCHRDL2, primary screen, biochemical, biotinylated probe, 635/667 nm fluorescence (AID 1100); settings: higher = more signal
[14] = splicing luciferase reporter signal modulators, primary screen, spliceosome inhibition project, cell-based, HEK293, splice +/- reporter (AID 1101); settings: luminescence, 24 h, higher = more signal, called active from +8 up or from −8 down;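 note: HEK293 cells carrying a splicing-competent luciferase reporter gene; test concentration not given here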
[15] = target: Fibroblast growth factor 10 (Homo sapiens) (UniProt O15520); assay: FGF10 binders on small-molecule microarrays, primary screen, biochemical, small-molecule microarray, 635 nm fluorescence (AID 1102); settings: FGF10 binding, fluorescence 635 nm, higher = more signal
[16] = tested on: glycogen synthase kinase-3 (GSK3A per assay name; protocol says GSK3B); assay: GSK3 binders on small-molecule microarrays, primary screen, biochemical, small-molecule microarray, 635 nm fluorescence, GSK3A (AID 1103); settings: small-molecule microarray binding, fluorescence 635 nm; higher = more signal; note: the record names both GSK3A and GSK3B
[17] = target: Epidermal growth factor receptor (Homo sapiens) (UniProt P00533); assay: EGFR binders on small-molecule microarrays, primary screen, biochemical, small-molecule microarray, 635 nm fluorescence (AID 1104); settings: EGFR binding, higher = more signal;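 note: score merges 667 nm emission intensity with spot signal to noise over triplicate slides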
[18] = target: Follistatin-related protein 3 (Homo sapiens) (UniProt O95633); assay: FSTL3 binders on small-molecule microarrays, primary screen, biochemical, small-molecule microarray, 635 nm fluorescence (AID 1105); settings: FSTL3 binding, higher = more signal;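 note: score merges emission near 667 nm and signal to noise per printed spot across three slides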
[19] = target: Dickkopf-related protein 1 (Homo sapiens) (UniProt O94907); assay: DKK1 binders on small-molecule microarrays, primary screen, biochemical, small-molecule microarray, 635 nm fluorescence scan (AID 1106); settings: DKK1 binding, higher = more signal;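 note: score merges emission near 667 nm with signal to noise over three replicate slides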
[20] = tested on: Inhibin beta A chain (activin A); assay: INHBA (activin A) binders on microarrays, primary screen, biochemical, small-molecule microarray, 635 nm fluorescence scan (AID 1107); settings: small-molecule microarray binding, higher = more signal;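 note: mouse activin A protein probed at 4.33 µg/mL on printed slides; score merges bound-protein fluorescence near 667 nm with spot signal-to-noise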

Chain of Epidermal growth factor receptor (Homo sapiens) (P00533 whole entry, looked up): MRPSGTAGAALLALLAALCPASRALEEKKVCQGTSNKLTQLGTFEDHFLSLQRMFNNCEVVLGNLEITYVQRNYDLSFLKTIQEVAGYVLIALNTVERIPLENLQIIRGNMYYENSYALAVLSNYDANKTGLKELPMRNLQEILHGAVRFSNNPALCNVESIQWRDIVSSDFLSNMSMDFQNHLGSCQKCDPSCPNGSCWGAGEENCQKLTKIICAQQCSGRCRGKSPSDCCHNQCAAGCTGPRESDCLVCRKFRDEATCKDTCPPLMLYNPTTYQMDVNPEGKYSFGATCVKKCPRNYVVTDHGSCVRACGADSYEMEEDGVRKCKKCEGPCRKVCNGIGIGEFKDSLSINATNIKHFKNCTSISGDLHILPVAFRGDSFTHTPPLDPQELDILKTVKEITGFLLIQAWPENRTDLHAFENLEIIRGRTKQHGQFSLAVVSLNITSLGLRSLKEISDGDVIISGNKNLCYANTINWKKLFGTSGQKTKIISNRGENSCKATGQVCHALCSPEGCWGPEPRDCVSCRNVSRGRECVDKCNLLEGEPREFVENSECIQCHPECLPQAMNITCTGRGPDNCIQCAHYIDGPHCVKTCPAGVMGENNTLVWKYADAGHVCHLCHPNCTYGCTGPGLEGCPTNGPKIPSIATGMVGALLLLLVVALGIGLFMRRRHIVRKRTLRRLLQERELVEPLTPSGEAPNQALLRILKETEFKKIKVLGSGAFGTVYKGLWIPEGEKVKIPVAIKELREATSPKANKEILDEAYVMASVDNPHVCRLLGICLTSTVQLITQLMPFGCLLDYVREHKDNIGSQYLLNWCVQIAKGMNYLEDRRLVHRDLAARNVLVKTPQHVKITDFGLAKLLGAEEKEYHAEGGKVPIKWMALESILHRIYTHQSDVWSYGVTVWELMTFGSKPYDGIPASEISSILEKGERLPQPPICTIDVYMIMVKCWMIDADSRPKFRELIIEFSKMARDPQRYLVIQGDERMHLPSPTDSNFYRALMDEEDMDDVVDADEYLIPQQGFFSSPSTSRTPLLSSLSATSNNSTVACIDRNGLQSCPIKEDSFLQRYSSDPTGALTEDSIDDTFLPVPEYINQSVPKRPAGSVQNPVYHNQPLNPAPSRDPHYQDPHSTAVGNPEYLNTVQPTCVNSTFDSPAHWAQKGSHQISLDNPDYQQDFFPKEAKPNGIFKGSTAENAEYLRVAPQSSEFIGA
Chain of Neurogenic locus notch homolog protein 3 (Homo sapiens) (Q9UM47 whole entry, looked up): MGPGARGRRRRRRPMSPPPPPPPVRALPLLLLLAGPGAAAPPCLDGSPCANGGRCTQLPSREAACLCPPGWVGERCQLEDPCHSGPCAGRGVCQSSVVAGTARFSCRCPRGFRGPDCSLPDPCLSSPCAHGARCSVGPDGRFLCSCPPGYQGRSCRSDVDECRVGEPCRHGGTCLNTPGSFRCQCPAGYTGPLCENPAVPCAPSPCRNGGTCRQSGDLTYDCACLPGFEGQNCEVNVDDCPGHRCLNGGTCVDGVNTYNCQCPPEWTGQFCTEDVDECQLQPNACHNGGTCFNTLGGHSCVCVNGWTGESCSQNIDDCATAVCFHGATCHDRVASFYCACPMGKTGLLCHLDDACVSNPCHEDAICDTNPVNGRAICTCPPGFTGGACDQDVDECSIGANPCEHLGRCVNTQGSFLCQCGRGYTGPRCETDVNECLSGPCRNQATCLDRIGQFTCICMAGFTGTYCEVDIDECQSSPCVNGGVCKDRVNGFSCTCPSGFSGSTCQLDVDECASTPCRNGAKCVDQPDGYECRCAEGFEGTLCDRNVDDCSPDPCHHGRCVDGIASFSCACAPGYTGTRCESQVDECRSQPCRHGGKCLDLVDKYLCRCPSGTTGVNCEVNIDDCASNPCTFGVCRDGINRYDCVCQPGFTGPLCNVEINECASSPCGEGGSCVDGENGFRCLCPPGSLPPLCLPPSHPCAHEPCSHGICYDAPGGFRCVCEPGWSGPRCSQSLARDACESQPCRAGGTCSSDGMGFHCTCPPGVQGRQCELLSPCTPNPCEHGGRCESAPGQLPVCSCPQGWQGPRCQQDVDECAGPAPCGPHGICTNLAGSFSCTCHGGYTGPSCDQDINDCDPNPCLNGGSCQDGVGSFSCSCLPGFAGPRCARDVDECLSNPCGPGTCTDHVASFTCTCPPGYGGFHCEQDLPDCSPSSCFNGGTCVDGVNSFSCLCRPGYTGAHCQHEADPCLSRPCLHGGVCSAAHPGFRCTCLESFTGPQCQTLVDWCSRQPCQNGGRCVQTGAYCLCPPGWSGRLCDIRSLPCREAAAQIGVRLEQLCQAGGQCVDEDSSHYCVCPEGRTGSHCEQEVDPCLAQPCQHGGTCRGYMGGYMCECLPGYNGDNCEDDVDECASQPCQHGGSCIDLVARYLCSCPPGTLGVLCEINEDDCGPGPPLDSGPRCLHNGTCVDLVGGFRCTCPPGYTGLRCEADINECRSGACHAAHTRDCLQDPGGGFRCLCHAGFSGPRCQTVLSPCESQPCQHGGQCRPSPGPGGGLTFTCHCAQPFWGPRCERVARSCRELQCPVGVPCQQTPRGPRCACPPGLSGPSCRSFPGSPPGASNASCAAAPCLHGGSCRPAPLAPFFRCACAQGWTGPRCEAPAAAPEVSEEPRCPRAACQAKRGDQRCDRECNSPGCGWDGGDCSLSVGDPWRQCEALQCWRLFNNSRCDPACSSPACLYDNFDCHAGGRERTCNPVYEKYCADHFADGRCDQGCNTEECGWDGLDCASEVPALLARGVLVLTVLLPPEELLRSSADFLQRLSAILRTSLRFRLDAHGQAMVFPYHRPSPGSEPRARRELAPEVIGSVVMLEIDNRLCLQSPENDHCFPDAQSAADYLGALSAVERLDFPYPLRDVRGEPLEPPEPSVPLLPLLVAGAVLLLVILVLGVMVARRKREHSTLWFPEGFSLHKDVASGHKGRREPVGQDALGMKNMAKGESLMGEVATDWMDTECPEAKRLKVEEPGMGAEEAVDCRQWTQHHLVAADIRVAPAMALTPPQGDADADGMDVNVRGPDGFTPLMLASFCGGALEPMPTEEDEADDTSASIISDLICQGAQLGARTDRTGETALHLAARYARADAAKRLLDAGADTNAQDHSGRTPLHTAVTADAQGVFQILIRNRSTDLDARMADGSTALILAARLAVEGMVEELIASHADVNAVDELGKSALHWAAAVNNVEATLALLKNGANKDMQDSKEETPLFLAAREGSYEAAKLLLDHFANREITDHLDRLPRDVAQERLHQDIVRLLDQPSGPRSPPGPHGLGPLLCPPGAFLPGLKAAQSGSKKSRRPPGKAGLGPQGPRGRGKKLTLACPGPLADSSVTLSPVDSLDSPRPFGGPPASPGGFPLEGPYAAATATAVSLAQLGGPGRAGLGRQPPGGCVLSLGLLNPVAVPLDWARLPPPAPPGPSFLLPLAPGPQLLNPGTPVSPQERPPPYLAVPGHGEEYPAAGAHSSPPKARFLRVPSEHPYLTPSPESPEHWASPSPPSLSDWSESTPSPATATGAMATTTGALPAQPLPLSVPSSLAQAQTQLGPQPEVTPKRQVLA
Chain of Follistatin-related protein 3 (Homo sapiens) (O95633 whole entry, looked up): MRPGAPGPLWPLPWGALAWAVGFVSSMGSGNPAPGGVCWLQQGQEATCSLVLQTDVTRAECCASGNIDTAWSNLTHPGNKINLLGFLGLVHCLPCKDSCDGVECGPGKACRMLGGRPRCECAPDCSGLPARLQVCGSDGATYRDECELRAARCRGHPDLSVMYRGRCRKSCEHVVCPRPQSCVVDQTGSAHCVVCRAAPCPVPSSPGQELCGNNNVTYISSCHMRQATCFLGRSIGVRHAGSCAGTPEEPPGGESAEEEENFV
Chain of Fibroblast growth factor 10 (Homo sapiens) (O15520 whole entry, looked up): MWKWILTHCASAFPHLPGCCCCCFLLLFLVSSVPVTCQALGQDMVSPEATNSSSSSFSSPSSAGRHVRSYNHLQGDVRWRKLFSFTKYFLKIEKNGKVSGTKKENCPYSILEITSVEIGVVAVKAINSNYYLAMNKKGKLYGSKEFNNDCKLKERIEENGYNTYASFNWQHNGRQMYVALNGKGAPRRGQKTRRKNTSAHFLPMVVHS
Chain of Torsin-1A-interacting protein 2 (Homo sapiens) (Q8NFQ8 whole entry, looked up): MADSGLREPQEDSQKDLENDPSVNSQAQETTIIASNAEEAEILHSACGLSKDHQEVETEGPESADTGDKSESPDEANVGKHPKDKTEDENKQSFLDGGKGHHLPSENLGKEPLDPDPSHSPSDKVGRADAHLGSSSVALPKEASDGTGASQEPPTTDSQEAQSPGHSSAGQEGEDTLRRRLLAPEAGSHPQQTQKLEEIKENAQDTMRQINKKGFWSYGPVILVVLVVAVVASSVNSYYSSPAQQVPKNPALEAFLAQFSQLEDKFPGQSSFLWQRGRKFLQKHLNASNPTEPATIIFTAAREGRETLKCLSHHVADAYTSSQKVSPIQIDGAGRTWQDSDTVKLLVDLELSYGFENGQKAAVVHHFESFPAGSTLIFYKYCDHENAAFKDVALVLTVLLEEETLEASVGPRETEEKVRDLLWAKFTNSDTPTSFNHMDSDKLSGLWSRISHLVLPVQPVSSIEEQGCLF
Chain of Dickkopf-related protein 1 (Homo sapiens) (O94907 whole entry, looked up): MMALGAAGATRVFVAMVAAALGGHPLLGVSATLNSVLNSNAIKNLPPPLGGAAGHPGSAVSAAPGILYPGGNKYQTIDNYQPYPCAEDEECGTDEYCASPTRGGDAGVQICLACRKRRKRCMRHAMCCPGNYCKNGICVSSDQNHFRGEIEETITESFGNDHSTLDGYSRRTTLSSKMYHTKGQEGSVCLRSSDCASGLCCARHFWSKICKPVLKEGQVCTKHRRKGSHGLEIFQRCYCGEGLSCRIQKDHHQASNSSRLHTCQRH

Row | Compound | composite z-score [1] | z-score [2] | z-score [3] | z-score [4] | composite z-score [5] | z-score [6] | composite z-score [7] | composite z-score [8] | composite z-score [9] | composite z-score [10] | composite z-score [11] | composite z-score [12] | composite z-score [13] | z-score [14] | composite z-score [15] | composite z-score [16] | composite z-score [17] | composite z-score [18] | composite z-score [19] | composite z-score [20]
1 | COc1cccc(C)c1NC(=O)O[C@H]1[C@H](OC(=O)Nc2ccc3c(c2)OCO3)[C@@H](OC(=O)Nc2ccc3c(c2)OCO3)[C@@H](OC)O[C@@H]1CO | 1.54 | 1.94 (inactive) | 2.2 (inactive) | 8.01 (active) | 3.58 | 1.23 (inactive) | 0.218 | 1.4 | 1.04 | -0.0031 | 0.264 | 0.18 | 0.232 | -0.23 (inactive) | 1.46 | 1.35 | 0.603 | 1.44 | 0.708 | 0.724
2 | COc1ccc([Si](C)(C)[C@@H]2[C@@H](CCO)O[C@]3(C(=O)N(Cc4ccccc4)c4ccc(N5CCOC5=O)cc43)[C@H]2C)cc1 | 1.51 | 2.55 (inactive) | -0.522 (inactive) | 17.5 (active) | 1.78 | 1.44 (inactive) | -0.0722 | 0.446 | 0.693 | -0.14 | 1.54 | 0.0274 | -0.0546 | -1.64 (inactive) | 0.24 | 0.624 | 0.254 | 0.637 | 0.406 | 0.729
3 | CCCCC(CC)C(O)C1C=CC2C(=O)N(c3ccccc3)C(=O)C2N1Nc1ccc(C#N)cc1 (stereo not given) | 1.54 | 0.491 (inactive) | 0.221 (inactive) | 1.85 (inactive) | 3.14 | 0.0307 (inactive) | 0.555 | 0.208 | 1.04 | 0.338 | 0.976 | 1.33 | 0.813 | 0.037 (inactive) | 1.11 | 1.32 | 0.217 | 1.28 | 0.0492 | 0.783
4 | COCCOC(=O)N1C(=O)[C@@]2(c3ccccc31)[C@H](c1ccc(O)cc1)N1[C@H](c3ccccc3)[C@H](c3ccccc3)OC(=O)[C@H]1[C@@H]2C(=O)N1CCN(c2ncccn2)CC1 | 1.55 | 0.42 (inactive) | 1.17 (inactive) | 1.84 (inactive) | 2.78 | 1.05 (inactive) | 0.0669 | 1.13 | 0.855 | 0.0334 | 1.45 | 0.0484 | 0.419 | -0.225 (inactive) | 1.04 | 1.11 | 0.194 | 0.466 | 0.259 | 0.922
5 | CC1CC/C=C\[C@H]2OC34C=CCN(C(C)(C)C)C(=O)[C@H]3N(CCCCCO)C(=O)[C@@H]4C2C(=O)O1 (stereo not given in full) | -0.187 | -0.0244 (inactive) | 0.531 (inactive) | -0.615 (inactive) | -0.0626 | -0.129 (inactive) | -0.261 | -0.673 | -0.284 | -0.262 | 0.261 | -0.27 | 0.2 | -0.0565 (inactive) | -0.899 | -0.696 | -1.08 | -0.852 | -1.16 | 0.0607
6 | C=CCNC(=O)[C@@H]1[C@H]2C(=O)O[C@H](c3ccccc3)[C@H](c3ccccc3)N2[C@H](c2ccccc2OCCO)[C@@]12C(=O)N(C(=O)OCCOC)c1ccc(C#CC3(O)CCCCCC3)cc12 | 1.56 | 0.0171 (inactive) | -0.0365 (inactive) | 5.23 (inactive) | 2.86 | 1.41 (inactive) | -0.0146 | 1.02 | 1.1 | -0.0177 | 1.17 | 0.0347 | 0.31 | -0.692 (inactive) | 0.87 | 1.3 | 0.598 | 1.36 | 0.579 | 1.13
7 | Cc1ccc(N2C(=O)c3ccccc3[C@@H](C(=O)NCCCN(C)C)[C@@H]2c2ccc(CO)cc2)nc1 | 0.0027 | -0.292 (inactive) | -0.636 (inactive) | -0.81 (inactive) | -0.732 | 0.213 (inactive) | 0.186 | -0.572 | -0.916 | 0.576 | 0.451 | 1.51 | 0.824 | -0.556 (inactive) | -0.514 | -0.298 | 0.239 | 0.102 | -0.06 | -0.153
8 | CN1C2C=C(CCCO)C(C3C(=O)N(C(N)=O)C(=O)C32)C1C1CC1 (stereo not given) | -0.0255 | -0.163 (inactive) | -0.0516 (inactive) | -0.32 (inactive) | 0.0963 | -0.583 (inactive) | -0.0812 | -0.22 | -0.523 | -0.163 | -0.149 | -0.105 | 0.1 | 0.93 (inactive) | -0.0933 | -0.0699 | -0.0436 | -0.785 | 0.0144 | -0.393
9 | COC(=O)[C@@H]1N=C(c2ccc(OCCCO)cc2)O[C@@H]1c1ccccc1 | -1.01 | -1.16 (inactive) | -2.33 (inactive) | -2.55 (inactive) | 1.58 | 1.11 (inactive) | -0.149 | -0.993 | -1 | -0.0485 | 1.76 | 0.311 | 0.725 | -2.07 (inactive) | -1.4 | -1.33 | -0.665 | -1.22 | -1.71 | -0.0285
10 | COc1ccc(C#Cc2ccc3c(c2)[C@]2(C(=O)N3)[C@H](c3ccc(OCCO)cc3)N3[C@H](c4ccccc4)[C@H](c4ccccc4)OC(=O)[C@H]3[C@@H]2C(=O)NC[C@H](O)c2ccccc2)cc1 | 1.57 | 4.38 (inactive) | 2.39 (inactive) | 4.82 (inactive) | 3.08 | 1.16 (inactive) | -0.0977 | 0.447 | 1.08 | -0.0152 | 0.614 | 0.0477 | -0.0975 | -0.124 (inactive) | 0.882 | 0.72 | 0.342 | 1.08 | 0.301 | -0.177
